Measurements as given in article PMC7862700, “An all-to-all approach to the identification of sequence-specific readers for epigenetic DNA modifications on cytosine”.

Key:
Assay in all cases: DAPPL (digital affinity profiling via proximity ligation, sequencing); 10 mM Tris-HCl pH 7.5, 50 mM NaCl, 1 mM DTT, 4% glycerol, room temperature, 30 min; GST-TFs on glutathione beads, 16-mer random dsDNA library, 0.1% formaldehyde crosslink after washing; high values mean tight binding
Settings in all cases: protein: recombinant; tags: N-terminal GST; dsDNA, one strand shown
[1] = molecular target: T1, FLI1 (Homo sapiens, UniProt Q01543 1-452)
T1 sequence: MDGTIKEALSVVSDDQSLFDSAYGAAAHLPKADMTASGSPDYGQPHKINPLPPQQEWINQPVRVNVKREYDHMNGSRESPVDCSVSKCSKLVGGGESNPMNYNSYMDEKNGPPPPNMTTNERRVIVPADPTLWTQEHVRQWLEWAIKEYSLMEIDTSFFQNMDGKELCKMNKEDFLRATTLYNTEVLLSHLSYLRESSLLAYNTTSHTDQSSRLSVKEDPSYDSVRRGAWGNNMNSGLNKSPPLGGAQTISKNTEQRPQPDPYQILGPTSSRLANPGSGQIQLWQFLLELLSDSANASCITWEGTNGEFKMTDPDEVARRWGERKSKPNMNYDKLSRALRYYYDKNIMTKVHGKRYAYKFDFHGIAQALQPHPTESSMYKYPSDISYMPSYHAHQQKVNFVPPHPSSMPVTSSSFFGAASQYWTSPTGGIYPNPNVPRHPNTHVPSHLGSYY
Outline: (§1)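 Binding signal is given per hexamer as its read frequency for a factor divided by its frequency in the tag-only sample. GST-fused human transcription factors were expressed in yeast, captured on glutathione beads, barcoded with DNA and pooled with that sample, then incubated with 200 nmole of a 16-mer random double-stranded DNA library in Tris/NaCl/DTT/glycerol buffer for 30 min at room temperature. The pools were then washed, crosslinked, proximity-ligated, amplified by PCR and sequenced on an Illumina NextSeq500.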

[2] = molecular target: T2, ELK1 (Homo sapiens, UniProt P19419 1-428)
T2 sequence: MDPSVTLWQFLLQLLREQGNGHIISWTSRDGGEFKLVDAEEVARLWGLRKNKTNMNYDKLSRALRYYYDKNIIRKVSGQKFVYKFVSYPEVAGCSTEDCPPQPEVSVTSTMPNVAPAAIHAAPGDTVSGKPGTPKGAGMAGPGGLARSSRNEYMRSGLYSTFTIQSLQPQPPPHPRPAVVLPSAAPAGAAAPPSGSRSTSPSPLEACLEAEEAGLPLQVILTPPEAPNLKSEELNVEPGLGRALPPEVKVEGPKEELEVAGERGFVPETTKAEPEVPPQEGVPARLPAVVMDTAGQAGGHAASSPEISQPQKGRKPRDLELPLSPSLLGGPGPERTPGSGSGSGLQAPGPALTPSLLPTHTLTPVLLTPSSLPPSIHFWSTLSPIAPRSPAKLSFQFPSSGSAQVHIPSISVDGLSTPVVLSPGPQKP
Outline: as §1

[3] = molecular target: T3, GABPA (Homo sapiens, UniProt Q06546 1-454)
T3 sequence: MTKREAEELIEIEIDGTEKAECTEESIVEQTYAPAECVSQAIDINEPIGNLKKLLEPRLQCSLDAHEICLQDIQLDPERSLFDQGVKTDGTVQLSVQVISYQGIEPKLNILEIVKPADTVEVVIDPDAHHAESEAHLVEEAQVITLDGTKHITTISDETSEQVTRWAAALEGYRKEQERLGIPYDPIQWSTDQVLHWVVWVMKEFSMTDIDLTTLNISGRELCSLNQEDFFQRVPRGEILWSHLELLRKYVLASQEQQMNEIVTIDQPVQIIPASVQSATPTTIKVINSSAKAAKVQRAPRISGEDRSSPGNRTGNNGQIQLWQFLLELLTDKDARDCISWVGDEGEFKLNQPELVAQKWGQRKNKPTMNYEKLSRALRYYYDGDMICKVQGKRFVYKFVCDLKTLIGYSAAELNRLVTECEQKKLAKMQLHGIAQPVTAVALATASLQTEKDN
Outline: as §1

[4] = molecular target: T4, ERG (Homo sapiens, UniProt P11308 1-479)
T4 sequence: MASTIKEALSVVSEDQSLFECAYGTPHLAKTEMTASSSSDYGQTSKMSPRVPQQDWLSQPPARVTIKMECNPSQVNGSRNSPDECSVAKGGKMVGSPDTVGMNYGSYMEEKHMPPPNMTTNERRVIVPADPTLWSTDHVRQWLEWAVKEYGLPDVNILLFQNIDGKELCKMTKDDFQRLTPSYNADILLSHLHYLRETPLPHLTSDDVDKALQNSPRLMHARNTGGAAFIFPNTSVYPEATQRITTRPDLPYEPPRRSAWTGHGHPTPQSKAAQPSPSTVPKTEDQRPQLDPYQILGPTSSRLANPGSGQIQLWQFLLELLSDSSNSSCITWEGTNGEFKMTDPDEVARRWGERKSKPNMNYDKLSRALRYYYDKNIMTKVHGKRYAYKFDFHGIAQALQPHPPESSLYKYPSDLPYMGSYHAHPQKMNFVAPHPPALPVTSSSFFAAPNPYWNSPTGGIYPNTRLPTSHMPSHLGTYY
Outline: as §1

[5] = molecular target: ELF1 (Homo sapiens, UniProt P32519 1-619)
Outline: as §1

[6] = molecular target: T5, EHF (Homo sapiens, UniProt Q9NZC4 1-300)
T5 sequence: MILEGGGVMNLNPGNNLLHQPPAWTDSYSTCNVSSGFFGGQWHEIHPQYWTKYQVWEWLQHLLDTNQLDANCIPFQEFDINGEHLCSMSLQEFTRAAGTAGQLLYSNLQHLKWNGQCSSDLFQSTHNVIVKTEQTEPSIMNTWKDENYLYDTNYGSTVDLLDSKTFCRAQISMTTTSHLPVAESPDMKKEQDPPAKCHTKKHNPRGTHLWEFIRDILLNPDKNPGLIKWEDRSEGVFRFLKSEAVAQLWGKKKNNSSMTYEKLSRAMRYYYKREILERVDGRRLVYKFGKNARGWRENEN
Outline: as §1

[7] = molecular target: SPI1 (Homo sapiens, UniProt P17947 1-270)
Outline: as §1

[8] = molecular target: SPIB (Homo sapiens, UniProt Q01892 1-262)
Outline: as §1

[9] = molecular target: T6, ELK3 (Homo sapiens, UniProt P41970 1-407)
T6 sequence: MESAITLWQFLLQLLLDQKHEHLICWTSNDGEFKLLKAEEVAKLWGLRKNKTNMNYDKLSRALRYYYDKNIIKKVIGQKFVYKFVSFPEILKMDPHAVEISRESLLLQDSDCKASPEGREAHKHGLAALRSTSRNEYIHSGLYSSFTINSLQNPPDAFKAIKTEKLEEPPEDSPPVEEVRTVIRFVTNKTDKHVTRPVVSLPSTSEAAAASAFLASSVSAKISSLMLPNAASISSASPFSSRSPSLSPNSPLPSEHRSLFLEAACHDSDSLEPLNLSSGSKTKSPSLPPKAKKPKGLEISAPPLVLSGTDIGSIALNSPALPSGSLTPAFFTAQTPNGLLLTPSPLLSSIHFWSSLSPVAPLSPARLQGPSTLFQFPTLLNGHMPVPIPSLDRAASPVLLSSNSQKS
Outline: as §1

[10] = molecular target: T7, FEV (Homo sapiens, UniProt Q99581 1-238)
T7 sequence: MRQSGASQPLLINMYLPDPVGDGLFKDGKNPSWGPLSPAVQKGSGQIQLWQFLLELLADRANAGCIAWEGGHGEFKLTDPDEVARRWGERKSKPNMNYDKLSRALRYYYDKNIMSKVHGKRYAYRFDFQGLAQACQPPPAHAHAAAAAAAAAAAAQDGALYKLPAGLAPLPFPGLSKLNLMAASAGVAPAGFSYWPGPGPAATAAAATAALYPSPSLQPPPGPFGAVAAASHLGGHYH
Outline: as §1

[11] = molecular target: ETV5 (Homo sapiens, UniProt P41161 1-510)
Outline: as §1

[12] = molecular target: T8, SPIC (Homo sapiens, UniProt Q8N5J4 1-248)
T8 sequence: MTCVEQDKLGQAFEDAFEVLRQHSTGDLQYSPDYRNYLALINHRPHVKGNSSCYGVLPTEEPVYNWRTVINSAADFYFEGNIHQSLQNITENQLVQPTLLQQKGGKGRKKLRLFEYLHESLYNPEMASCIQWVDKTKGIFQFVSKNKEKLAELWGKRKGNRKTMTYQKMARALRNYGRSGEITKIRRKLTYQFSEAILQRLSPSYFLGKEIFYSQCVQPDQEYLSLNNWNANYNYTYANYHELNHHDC
Outline: as §1

[13] = molecular target: ELF4 (Homo sapiens, UniProt Q99607 1-663)
Outline: as §1

[14] = molecular target: T9, ELK4 (Homo sapiens, UniProt P28324-2 1-405)
T9 sequence: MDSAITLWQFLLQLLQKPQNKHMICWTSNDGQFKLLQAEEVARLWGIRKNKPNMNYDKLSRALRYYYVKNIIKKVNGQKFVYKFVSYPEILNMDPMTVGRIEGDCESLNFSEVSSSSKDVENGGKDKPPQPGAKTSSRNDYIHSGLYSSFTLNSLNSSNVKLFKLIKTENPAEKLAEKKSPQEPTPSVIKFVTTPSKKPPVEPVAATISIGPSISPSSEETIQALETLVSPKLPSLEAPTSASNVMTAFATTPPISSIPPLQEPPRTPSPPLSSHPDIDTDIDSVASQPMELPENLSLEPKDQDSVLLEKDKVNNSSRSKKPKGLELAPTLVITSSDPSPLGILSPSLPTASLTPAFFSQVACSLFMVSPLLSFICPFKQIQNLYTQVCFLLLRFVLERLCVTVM
Outline: as §1

[15] = molecular target: T10, ETV2 (Homo sapiens, UniProt O00321 1-342)
T10 sequence: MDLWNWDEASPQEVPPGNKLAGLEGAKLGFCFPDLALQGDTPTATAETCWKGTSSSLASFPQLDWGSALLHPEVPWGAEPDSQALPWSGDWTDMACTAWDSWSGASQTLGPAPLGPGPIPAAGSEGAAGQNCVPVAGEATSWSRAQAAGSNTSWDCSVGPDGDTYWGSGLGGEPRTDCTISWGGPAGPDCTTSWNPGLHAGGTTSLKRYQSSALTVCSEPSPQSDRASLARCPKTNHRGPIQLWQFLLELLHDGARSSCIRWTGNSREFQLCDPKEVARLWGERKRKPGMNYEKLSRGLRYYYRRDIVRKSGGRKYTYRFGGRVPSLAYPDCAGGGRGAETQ
Outline: as §1

[16] = molecular target: T11, ELF3 (Homo sapiens, UniProt P78545 1-371)
T11 sequence: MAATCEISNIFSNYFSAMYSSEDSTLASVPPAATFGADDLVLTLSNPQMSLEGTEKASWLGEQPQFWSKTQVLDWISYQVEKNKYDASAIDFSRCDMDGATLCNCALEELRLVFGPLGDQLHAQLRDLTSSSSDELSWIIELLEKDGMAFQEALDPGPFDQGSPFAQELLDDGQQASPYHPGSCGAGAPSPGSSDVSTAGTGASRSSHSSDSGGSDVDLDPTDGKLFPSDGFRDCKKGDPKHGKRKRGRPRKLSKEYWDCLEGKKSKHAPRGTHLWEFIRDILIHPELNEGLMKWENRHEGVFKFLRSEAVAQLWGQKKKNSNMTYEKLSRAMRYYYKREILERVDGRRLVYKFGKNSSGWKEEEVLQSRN
Outline: as §1

[17] = molecular target: ETV1 (Homo sapiens, UniProt P50549 1-477)
Outline: as §1

ELF1, sequence (P32519 whole entry): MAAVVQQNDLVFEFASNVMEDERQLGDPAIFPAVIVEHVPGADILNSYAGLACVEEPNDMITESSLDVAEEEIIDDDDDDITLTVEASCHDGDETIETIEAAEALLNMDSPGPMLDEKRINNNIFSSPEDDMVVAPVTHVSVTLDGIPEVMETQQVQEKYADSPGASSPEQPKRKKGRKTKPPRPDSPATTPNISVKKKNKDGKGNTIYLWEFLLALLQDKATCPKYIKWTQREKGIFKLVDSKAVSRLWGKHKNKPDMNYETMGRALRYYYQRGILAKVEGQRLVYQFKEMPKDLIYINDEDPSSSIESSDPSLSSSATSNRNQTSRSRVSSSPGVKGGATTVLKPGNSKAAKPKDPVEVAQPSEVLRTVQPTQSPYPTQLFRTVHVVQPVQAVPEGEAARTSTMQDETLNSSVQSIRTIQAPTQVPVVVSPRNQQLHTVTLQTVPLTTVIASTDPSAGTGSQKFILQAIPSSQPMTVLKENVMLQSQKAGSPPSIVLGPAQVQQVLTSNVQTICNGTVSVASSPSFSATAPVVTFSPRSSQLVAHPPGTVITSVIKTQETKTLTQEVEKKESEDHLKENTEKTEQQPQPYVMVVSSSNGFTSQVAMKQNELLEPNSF
ETV5, sequence (P41161 whole entry): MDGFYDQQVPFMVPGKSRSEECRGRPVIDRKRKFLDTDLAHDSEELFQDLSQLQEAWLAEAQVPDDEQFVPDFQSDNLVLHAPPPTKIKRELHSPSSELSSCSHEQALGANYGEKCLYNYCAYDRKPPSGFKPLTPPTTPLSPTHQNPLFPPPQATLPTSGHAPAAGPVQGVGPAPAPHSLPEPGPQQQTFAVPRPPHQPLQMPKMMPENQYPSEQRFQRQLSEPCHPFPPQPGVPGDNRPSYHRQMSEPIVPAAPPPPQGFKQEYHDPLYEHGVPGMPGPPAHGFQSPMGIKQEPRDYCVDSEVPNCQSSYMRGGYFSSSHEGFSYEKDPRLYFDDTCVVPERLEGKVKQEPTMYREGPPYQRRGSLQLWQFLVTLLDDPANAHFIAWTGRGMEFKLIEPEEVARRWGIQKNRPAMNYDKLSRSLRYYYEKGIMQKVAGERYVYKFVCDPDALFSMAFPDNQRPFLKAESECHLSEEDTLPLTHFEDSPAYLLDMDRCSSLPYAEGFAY
SPIB, sequence (Q01892 whole entry): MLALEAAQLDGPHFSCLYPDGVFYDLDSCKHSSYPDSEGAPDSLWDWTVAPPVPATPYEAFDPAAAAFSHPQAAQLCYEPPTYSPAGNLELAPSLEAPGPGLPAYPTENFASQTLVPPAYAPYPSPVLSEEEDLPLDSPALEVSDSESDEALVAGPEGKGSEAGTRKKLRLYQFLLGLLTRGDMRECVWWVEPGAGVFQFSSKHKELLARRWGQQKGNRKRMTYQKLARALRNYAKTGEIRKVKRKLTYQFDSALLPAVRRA
ELF4, sequence (Q99607 whole entry): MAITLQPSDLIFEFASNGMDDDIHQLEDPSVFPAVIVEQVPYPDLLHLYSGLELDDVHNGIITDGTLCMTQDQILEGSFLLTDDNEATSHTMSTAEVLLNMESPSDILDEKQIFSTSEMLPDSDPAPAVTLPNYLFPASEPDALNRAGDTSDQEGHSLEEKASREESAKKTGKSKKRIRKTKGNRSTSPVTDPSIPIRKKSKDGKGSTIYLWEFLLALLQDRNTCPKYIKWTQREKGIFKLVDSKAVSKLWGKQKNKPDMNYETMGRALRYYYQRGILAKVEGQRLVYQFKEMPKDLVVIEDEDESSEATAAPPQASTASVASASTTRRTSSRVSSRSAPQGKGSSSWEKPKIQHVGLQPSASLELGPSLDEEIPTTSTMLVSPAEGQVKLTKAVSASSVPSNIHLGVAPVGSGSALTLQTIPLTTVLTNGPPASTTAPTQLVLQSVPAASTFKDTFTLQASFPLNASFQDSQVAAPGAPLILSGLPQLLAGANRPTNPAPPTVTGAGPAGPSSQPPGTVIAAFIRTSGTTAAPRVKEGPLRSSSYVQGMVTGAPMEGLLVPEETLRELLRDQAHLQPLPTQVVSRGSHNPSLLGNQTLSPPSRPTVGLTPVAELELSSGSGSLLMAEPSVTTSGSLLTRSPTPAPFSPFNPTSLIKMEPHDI
ETV1, sequence (P50549 whole entry): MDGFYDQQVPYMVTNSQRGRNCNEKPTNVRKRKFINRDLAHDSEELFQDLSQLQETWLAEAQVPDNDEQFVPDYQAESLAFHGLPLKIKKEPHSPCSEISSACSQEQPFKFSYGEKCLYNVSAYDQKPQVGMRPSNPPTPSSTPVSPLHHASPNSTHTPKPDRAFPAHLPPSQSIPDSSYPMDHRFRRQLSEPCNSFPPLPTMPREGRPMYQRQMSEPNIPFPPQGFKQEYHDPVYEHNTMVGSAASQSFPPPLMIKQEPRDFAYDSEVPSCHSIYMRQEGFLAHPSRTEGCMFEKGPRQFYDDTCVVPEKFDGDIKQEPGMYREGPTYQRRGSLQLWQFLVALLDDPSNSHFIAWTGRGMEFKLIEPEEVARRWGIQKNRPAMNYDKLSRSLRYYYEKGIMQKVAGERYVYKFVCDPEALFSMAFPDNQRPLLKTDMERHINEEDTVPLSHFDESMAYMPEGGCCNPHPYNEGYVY

| Sequence | binding signal [1] | binding signal [2] | binding signal [3] | binding signal [4] | binding signal [5] | binding signal [6] | binding signal [7] | binding signal [8] | binding signal [9] | binding signal [10] | binding signal [11] | binding signal [12] | binding signal [13] | binding signal [14] | binding signal [15] | binding signal [16] | binding signal [17] |
| --- | --- | --- | --- | --- | --- | --- | --- | --- | --- | --- | --- | --- | --- | --- | --- | --- | --- |
| AACCAC | 1.18 fold enrichment (6-mer frequency, TF over GST control) | 1.19 fold enrichment (6-mer frequency, TF over GST control) | 1.17 fold enrichment (6-mer frequency, TF over GST control) | 1.15 fold enrichment (6-mer frequency, TF over GST control) | 1.25 fold enrichment (6-mer frequency, TF over GST control) | 1.16 fold enrichment (6-mer frequency, TF over GST control) | 1.12 fold enrichment (6-mer frequency, TF over GST control) | 1.19 fold enrichment (6-mer frequency, TF over GST control) | 1.29 fold enrichment (6-mer frequency, TF over GST control) | 1.2 fold enrichment (6-mer frequency, TF over GST control) | 1.17 fold enrichment (6-mer frequency, TF over GST control) | 1.25 fold enrichment (6-mer frequency, TF over GST control) | 1.26 fold enrichment (6-mer frequency, TF over GST control) | 1.26 fold enrichment (6-mer frequency, TF over GST control) | 1.05 fold enrichment (6-mer frequency, TF over GST control) | 1.21 fold enrichment (6-mer frequency, TF over GST control) | 1.17 fold enrichment (6-mer frequency, TF over GST control) |
| CACCCG | 1.14 fold enrichment (6-mer frequency, TF over GST control) | 1.24 fold enrichment (6-mer frequency, TF over GST control) | 1.18 fold enrichment (6-mer frequency, TF over GST control) | 1.21 fold enrichment (6-mer frequency, TF over GST control) | 1.2 fold enrichment (6-mer frequency, TF over GST control) | 1.2 fold enrichment (6-mer frequency, TF over GST control) | 1.12 fold enrichment (6-mer frequency, TF over GST control) | 1.28 fold enrichment (6-mer frequency, TF over GST control) | 1.17 fold enrichment (6-mer frequency, TF over GST control) | 1.16 fold enrichment (6-mer frequency, TF over GST control) | 1.21 fold enrichment (6-mer frequency, TF over GST control) | 1.17 fold enrichment (6-mer frequency, TF over GST control) | 1.18 fold enrichment (6-mer frequency, TF over GST control) | 1.29 fold enrichment (6-mer frequency, TF over GST control) | 1.2 fold enrichment (6-mer frequency, TF over GST control) | 1.16 fold enrichment (6-mer frequency, TF over GST control) | 1.14 fold enrichment (6-mer frequency, TF over GST control) |
| TGCATG | 1.12 fold enrichment (6-mer frequency, TF over GST control) | 1.09 fold enrichment (6-mer frequency, TF over GST control) | 1.13 fold enrichment (6-mer frequency, TF over GST control) | 1.13 fold enrichment (6-mer frequency, TF over GST control) | 1.15 fold enrichment (6-mer frequency, TF over GST control) | 1.15 fold enrichment (6-mer frequency, TF over GST control) | 1.02 fold enrichment (6-mer frequency, TF over GST control) | 1.14 fold enrichment (6-mer frequency, TF over GST control) | 1.14 fold enrichment (6-mer frequency, TF over GST control) | 1.04 fold enrichment (6-mer frequency, TF over GST control) | 1.15 fold enrichment (6-mer frequency, TF over GST control) | 1.27 fold enrichment (6-mer frequency, TF over GST control) | 1.08 fold enrichment (6-mer frequency, TF over GST control) | 1.05 fold enrichment (6-mer frequency, TF over GST control) | 1.08 fold enrichment (6-mer frequency, TF over GST control) | 1.02 fold enrichment (6-mer frequency, TF over GST control) | 1.06 fold enrichment (6-mer frequency, TF over GST control) |
